CtBP-E1A inh: CtBP/E1A binding inhibition. 340,000 compounds, 0.49% hits. AlphaScreen GST-E1A/His-CtBP binding, 1536-well; active compounds read low. activity change, % (test concentration not listed)
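AlphaScreen with 125 nM GST-E1A and 125 nM His-CtBP (5X stocks) in Tris pH 8.0, 300 mM NaCl, BSA, Tween 20, TCEP. Compounds preincubated 2 h at 37 deg C, then glutathione donor/nickel acceptor beads added for 1 h at 37 deg C in dark.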
pAkt inh: inhibitors of Akt phosphorylation; 360,000 compounds, 0.32% hits; AID 651550; activity change, % for hits at 50 µM; Neuro2A IGF-stimulated pAkt S473 HTRF, 20 min; active compounds read low; in the data active means activity change below about -80%; inconclusive means mostly about -51% to -80%
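Single-point screen (50 µM final compound) in Neuro2A cells stimulated 20 min with 6 nM IGF at 37 deg C. After lysis, Ser473-phosphorylated Akt read by HTRF (ex 330 nm, em 615/665 nm) as the 665/615 ratio.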
CCT chaperon mod: modulators of cytosolic chaperonin (CCT/TRiC) activity; purified chaperonin ATPase assay, HTRF ADP detection, 30 min; activity change, % (test concentration not listed), hits read low; 360,000 compounds, 0.3% hits; in the data active means activity change below about -30%
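We incubate TRiC, 40 or 20 nM final, with library compounds at 76 uM and 10 uM ATP for 30 min at 37 °C. ADP formed is detected with Transcreener HTRF reagents after 30 min at room temperature.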
Six1-Eya2 blk: Six1/Eya2 interaction inhibition; AlphaScreen GST-Six1/His-Eya2 binding, biochemical; active compounds read low; Q15475+O00167; activity change, % (no concentration beside the values); AID 651725; 360,000 compounds, 0.56% hits
Target sequence (O00167 whole entry, looked up): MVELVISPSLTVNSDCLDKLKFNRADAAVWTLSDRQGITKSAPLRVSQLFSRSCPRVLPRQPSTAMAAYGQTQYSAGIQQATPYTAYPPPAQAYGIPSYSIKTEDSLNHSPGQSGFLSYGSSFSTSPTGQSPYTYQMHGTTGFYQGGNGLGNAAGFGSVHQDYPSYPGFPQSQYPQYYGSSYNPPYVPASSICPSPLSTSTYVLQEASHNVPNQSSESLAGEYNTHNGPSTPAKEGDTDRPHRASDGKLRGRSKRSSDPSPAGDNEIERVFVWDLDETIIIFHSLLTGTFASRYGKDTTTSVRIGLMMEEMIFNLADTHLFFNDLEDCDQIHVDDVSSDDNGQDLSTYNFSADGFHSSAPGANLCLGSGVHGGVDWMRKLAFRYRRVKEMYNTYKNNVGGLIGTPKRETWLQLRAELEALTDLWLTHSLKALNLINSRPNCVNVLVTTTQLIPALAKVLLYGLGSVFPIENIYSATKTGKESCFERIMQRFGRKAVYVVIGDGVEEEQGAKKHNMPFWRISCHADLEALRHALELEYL
Target sequence (Q15475 whole entry, looked up): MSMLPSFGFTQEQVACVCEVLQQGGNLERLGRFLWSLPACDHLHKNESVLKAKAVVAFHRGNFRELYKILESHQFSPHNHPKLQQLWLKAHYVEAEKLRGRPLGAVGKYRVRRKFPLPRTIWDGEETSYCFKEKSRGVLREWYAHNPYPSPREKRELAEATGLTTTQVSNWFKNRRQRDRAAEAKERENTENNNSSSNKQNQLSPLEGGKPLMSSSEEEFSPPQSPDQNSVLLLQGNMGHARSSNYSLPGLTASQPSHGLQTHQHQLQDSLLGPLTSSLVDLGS
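Six1/Eya2 binding was read as AlphaScreen signal after compounds were pinned into GST-Six1 plus His-tagged Eya2 (5X stock 250/500 nM) in pH 8.0 Tris/NaCl/TCEP buffer, beads added, then incubated 1 h, 37 C, dark.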
Active calls of the source: *; i = inactive; ? = inconclusive; nt = not tested or not shown. Only some compounds are listed: those with a hit (about 1.3% of all), similar ones and a draw of the others. Unless noted, no stated cut-off is given here; in the data, active means activity change below about -65%; inconclusive means mostly about -30% to -63%; inactive means weaker than that. On the % scale 0 is the no-effect control and ±100 the full control effect.

SMILES | CtBP-E1A inh | pAkt inh | CCT chaperon mod | Six1-Eya2 blk
CC1COc2ccccc2N1S(=O)(=O)c1ccc(Cl)cc1 (stereo not given) | -66.5* | i | 2.7 | 2.3
Nc1nc(-c2ccccc2)c(N=Nc2cccc3ccccc23)s1 | -93.3* | i | -2.6 | -78.1*
COC(=O)c1ccc(COc2ccccc2OC)o1 | nt | i | 0.7 | 1.2
CCC(=O)N1CCc2cc(Br)cc(S(=O)(=O)CC(=O)OC)c21 | -7.8 | -106.5%* | 1.5 | -13.5
O=C(COC(=O)c1cc(=O)[nH]c2ccccc12)c1ccc(Br)cc1 | 6.3 | i | -126.4* | 5.4
C[C@H]1CN([C@@H](C)CO)C(=O)CCCn2nncc2CO[C@@H]1CN(C)S(=O)(=O)c1cccc(F)c1 | 5.2 | i | -1.8 | 4.2
Cc1occc1C(=O)N(Cc1nc(-c2ccccc2)no1)C(C)C | nt | nt | -72.2* | -6.5
COC(=O)c1cccc(NC(=O)c2ccc(OC)c(Cl)c2)c1 | 1.0 | i | -77.5* | 4.7
CCc1cc2c(=O)[nH]c(-c3ccccn3)nc2s1 | 3.1 | i | -0.5 | -91.7*
Oc1ccc(/C=N/NC(=S)Nc2cccnc2)cc1 | nt | i | 1.6 | -8.3
COC(=O)C(O)(NC(=O)c1ccncc1)C(F)(F)F (stereo not given) | nt | i | -2.6 | -10.8
CCc1nc2ccc(C(=O)NC3CCC(C)CC3)cc2nc1CC (stereo not given) | 0.7 | i | 3.0 | 2.9
CN(C(=O)C(C)(C)C)[C@H]1C[C@H]2c3[nH]c4ccccc4c3CCN2C(=O)[C@H]1CO | -14.5 | i | 0.3 | 2.3
O=C(COC(=O)c1cc(=O)[nH]c2ccc(Br)cc12)c1ccccc1 | 2.9 | i | -33.2* | 12.5
O=C(O)c1cc(N=Nc2c(O)ccc3ccccc23)cc(C(=O)O)c1 | -10.2 | i | 0.4 | -8.3
O=C1CSCc2nc3ccccc3n21 | -0.8 | i | -1.8 | 2.0
COc1ccccc1Nc1nc(N)nc(CN2CCN(c3ccccc3F)CC2)n1 | -6.6 | i | -1.6 | -10.6
COc1ccccc1N1CCN(Cc2nc(N)nc(Nc3ccc(C)c(Cl)c3)n2)CC1 | -13.6 | i | -33.6* | -11.6
Cc1c(C(=O)NCc2ccc(F)cc2)sc(=O)n1Cc1ccccc1F | 8.7 | i | 1.2 | -13.1
COc1cccc(/C=N/NC(=O)Cn2nc(C)c([N+](=O)[O-])c2C)c1O | -93.9* | i | -1.0 | -94.6*
O=C1CN(S(=O)(=O)c2ccccc2)CCN1 | -1.0 | i | -1.2 | 1.4
Cc1c(CC(=O)N[C@@H](C)C(=O)O)c(=O)oc2cc3occ(-c4ccccc4)c3cc12 | nt | i | -1.4 | -69.3*
Cc1cc(C)c(S(=O)(=O)N2CCN(C(=O)C3CCCO3)CC2)c(C)c1 (stereo not given) | nt | i | 1.0 | 10.3
N#CC(C(=O)NCc1ccccc1)c1nc2ccccc2nc1N1CCCC1 (stereo not given) | -14.9 | -84.5%* | -2.9 | -12.6
O=C(COC(=O)c1cccnc1SCC(=O)NCc1ccccc1)NCc1ccccc1 | 0.0 | -89.4%* | 0.9 | 20.3
SMILES | CtBP-E1A inh | pAkt inh | CCT chaperon mod | Six1-Eya2 blk
CCCCC(=O)Nc1cc(OC)c(NC(=S)Nc2ccc(OC)cc2)cc1OC | nt | i | -1.0 | -0.2
O=[N+]([O-])c1ccc(O)c(/C=N/Nc2ccc(Cl)nn2)c1 | -90.8* | i | 0.9 | -81.6*
CC(C)CCOc1ccc(C(=O)NNC(=O)CNC(=O)c2ccccc2F)cc1 | 0.9 | i | -4.0 | 3.3
Cc1nnc(-c2cccc(Br)c2)c2cn(-c3ccccc3Cl)nc12 | -12.0 | i | -24.6 | -8.8
CC(=NNC(=S)N1CC2CCC(CC2)C1)c1ccncn1 | -96.0* | i | -0.6 | ?
CCC(=O)N1CCN(c2ccc(NC(=S)NC(=O)c3cc4ccccc4o3)cc2)CC1 | -2.4 | i | -4.4 | 10.0
